Laboratory results published in PubChem BioAssay (NCI).
Values joined by “and” are separate entries in the source; they are usually repeats but may differ in a detail not shown here. Equal values may be shown once. Compounds without any hit were thinned out: in the full panel of roughly 83,000, 20% have a hit.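 Plates (96-well) were seeded with cells, treated with compound at one concentration, and incubated for 48 hours before percent growth was determined.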 Active and inactive are the calls of the source. The calls were made as follows: active = growth percent below 10; inactive = the rest.

System: HL-60(TB) leukemia
Assay: NCI-60 one-dose screen, 48 h (100 = growth as untreated, 0 = no growth, -100 = all killed)
Conditions: 10 µM unless noted

In the case of NNC(=O)c1nc(N)n(-c2ccc(S(N)(=O)=O)cc2)n1, the growth is reported as 99.5% (inactive).
For Cc1ccc(NC(=S)NNC(=S)NNc2ccccc2)cc1C, the growth was 20.4% (inactive).
In the case of Cc1cc(-c2ccc(NS(=O)(=O)c3ccccc3)c(C)c2)ccc1NS(=O)(=O)c1ccccc1, the growth is reported as 74.5% (inactive) and 97.3% (inactive).
O=C1C(Cl)=C(Oc2ccccc2)C(=O)c2ccccc21 was tested, and the growth was 76% (inactive).
COc1ccc(CNC(=O)COc2ccc(/C=N/Nc3nc4ccccc4s3)cc2)cc1 was tested, and the growth was 105% (inactive).
For O=Cc1ccc([N+](=O)[O-])s1, the growth was 81.9% (inactive).
For Cc1nn(-c2ccc(Cl)cc2)c2ncnc(N/N=C/c3ccccc3O)c12, the growth was -4.93% (active) and 1.67% (active).
With Cc1ccc(N2C(=O)c3cccc4c(N)c(S(=O)(=O)O)cc(c34)C2=O)cc1 the growth was 88.8% (inactive).
CCN(CC)c1ccc(N=O)cc1 was tested, and the growth was 33.1% (inactive).
With COc1ccc(-c2nc3ccccn3c2/C=C/C(=O)c2cc(OC)c(OC)c(OC)c2)cc1 the growth was 49.9% (inactive).
In the case of O=C(Nc1ccc(Br)cc1F)c1cc(F)ccc1O, the growth is reported as -19.7% (active).
In the case of COC(=O)[C@H]1[C@H](OC)[C@@H](OC(=O)/C=C/c2ccncc2)CC2CN3CCc4c([nH]c5cc(OC)ccc45)[C@@H]3C[C@@H]21 (stereo not given in full), the growth is reported as 28.6% (inactive).
With CC(C)Sc1nc(NN)c(C#N)c(-c2ccccc2)n1 the growth was 98.8% (inactive).
COc1ccc(-c2nnc(-c3ccc4c(c3)nc(-c3ccncc3)n4C3CCCCC3)o2)cc1 was tested, and the growth was 46.1% (inactive).
In the case of CCN(CC)CCn1c(=N)n(CC(O)c2ccc(Cl)c(Cl)c2)c2ccccc21 (stereo not given), the growth is reported as 71% (inactive).
